These results are taken from PubChem BioAssay (EPA / NIEHS).

Read-out in test [1]: Interleukin-1 alpha (IL1a), IL1A (gene 3552)
Kind of test: BSK_KF3CT_IL1a: BioMAP Diversity Plus: KF3CT Assay for Interleukin-1 alpha (IL1a) Biomarker Activity (AID 2283070). The settings on record: primary human keratinocytes with fibroblasts; actives raise or lower the signal. The essentials: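 Chemicals were dosed onto co-cultured human keratinocytes and foreskin fibroblasts, IL-1a was quantified by ELISA at 24 h, and activity was fitted in both directions relative to DMSO controls.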

Read-out in test [2]: TIMP metallopeptidase inhibitor 2 (TIMP2), TIMP2 (gene 7077)
Kind of test: BSK_KF3CT_TIMP2: BioMAP Diversity Plus: KF3CT Assay for TIMP metallopeptidase inhibitor 2 (TIMP2) Biomarker Activity (AID 2283071). The settings on record: primary human keratinocytes with fibroblasts; actives raise or lower the signal. The essentials: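 Cells: human keratinocytes co-cultured with foreskin fibroblasts. Treat with chemical, 24 h. Measure TIMP-2 by ELISA; fit curves bidirectionally vs DMSO baseline.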

Read-out in test [3]: C-C motif chemokine 2 (Homo sapiens) (UniProt P13500)
Kind of test: BSK_KF3CT_MCP1: BioMAP Diversity Plus: KF3CT Assay for Monocyte Chemoattractant Protein 1 (MCP1/CCL2) Biomarker Activity (AID 2283073). The settings on record: primary human keratinocytes with fibroblasts; actives raise or lower the signal. Summed up: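 ELISA readout of MCP-1 after 24 h chemical dosing of a human skin primary co-culture of keratinocytes and foreskin fibroblasts. Activity was fitted in both directions against DMSO.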

Read-out in test [4]: Matrix Metallopeptidase 9 (MMP9), MMP9 (gene 4318)
The test can be described thus: BSK_KF3CT_MMP9: BioMAP Diversity Plus: KF3CT Assay for Matrix Metallopeptidase 9 (MMP9) Biomarker Activity (AID 2283074).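 For AC50: MMP9 protein level quantified by ELISA in the co-culture.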 The settings on record: primary human keratinocytes with fibroblasts; actives raise or lower the signal. The essentials: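 Human keratinocyte/foreskin fibroblast co-culture; compound added; 24 h; MMP-9 by ELISA; bidirectional fit vs DMSO baseline.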

Read-out in test [5]: CD40, CD40 (gene 958)
The test can be described thus: BSK_LPS_CD40: BioMAP Diversity Plus: LPS Assay for CD40 Biomarker Activity (AID 2283076). The settings on record: primary human HUVEC with PBMC; actives raise or lower the signal. Summed up: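 Cells were dosed, incubated 24 h, then assayed for CD40 by ELISA. Gain or loss of signal was analysed relative to DMSO controls. The culture paired human umbilical vein endothelium with peripheral blood mononuclear cells.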

Read-out in test [6]: E-selectin (Homo sapiens) (UniProt P16581)
The test can be described thus: BSK_LPS_Eselectin: BioMAP Diversity Plus: LPS Assay for Eselectin Biomarker Activity (AID 2283077). As to conditions: primary human HUVEC with PBMC; actives raise or lower the signal. Summed up:
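Primary human vascular co-culture (endothelium plus PBMC) was dosed with chemical, then E-selectin quantified by ELISA at 24 h. Endpoint values derive from bidirectional curve fitting relative to DMSO.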

Read-out in test [7]: Interleukin-8 (IL8), CXCL8 (gene 3576)
Kind of test: BSK_LPS_IL8: BioMAP Diversity Plus: LPS Assay for Interleukin-8 (IL8) Biomarker Activity (AID 2283078). The settings on record: primary human HUVEC with PBMC; actives raise or lower the signal. The essentials: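 Readout is IL-8 by ELISA, taken 24 h after compounds were added to LPS-stimulated endothelial/PBMC co-cultures. Both increases and decreases relative to DMSO control were scored through bidirectional fitting.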

A short description of test [8]: BSK_LPS_SRB: Viability Assessment in the BioMAP Diversity Plus: LPS Assay (AID 2283079).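 Note: total protein by sulforhodamine B absorbance as a cytotoxicity measure; measured one day after compound addition; fitted in both directions against DMSO so loss or gain of signal counts.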 As to conditions: primary human HUVEC with PBMC. The essentials: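 Readout is SRB absorbance at 560 nm (0.1% stain, TCA-fixed parallel cultures) as a total-protein cytotoxicity measure. Cells: primary human umbilical vein endothelium plus peripheral blood mononuclear cells, 24 h after chemical exposure; DMSO served as baseline.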

Read-out in test [9]: Interleukin-1 alpha (IL1a), IL1A (gene 3552)
The test can be described thus: BSK_LPS_IL1a: BioMAP Diversity Plus: LPS Assay for Interleukin-1 alpha (IL1a) Biomarker Activity (AID 2283080). As to conditions: primary human HUVEC with PBMC; actives raise or lower the signal. Summed up: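 ELISA read-out of IL-1 alpha from a human primary vascular co-culture (endothelium plus PBMC) under LPS, sampled 24 hours post-dosing. Activity was fitted in both directions relative to DMSO controls.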

Read-out in test [10]: Monocyte Chemoattractant Protein-1 (MCP1), CCL2 (gene 6347)
The test can be described thus: BSK_LPS_MCP1: BioMAP Diversity Plus: LPS Assay for Monocyte Chemoattractant Protein-1 (MCP1) Biomarker Activity (AID 2283081).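 For AC50: secreted MCP-1 protein quantified by ELISA in culture supernatant.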 The settings on record: primary human HUVEC with PBMC; actives raise or lower the signal. Summed up:
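Human endothelial–PBMC co-cultures were dosed with chemical, then LPS-driven MCP-1 levels were quantified by ELISA at 24 h. Activity in either direction was fitted versus DMSO negative control.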

Test [11] in a line: BSK_LPS_PGE2: BioMAP Diversity Plus: LPS Assay for Prostaglandin E2 (PGE2) Biomarker Activity (AID 2283082). The settings on record: primary human HUVEC with PBMC; actives raise or lower the signal. The essentials: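 LPS-activated HUVEC/PBMC co-culture; cmpd dosed, 24 h; PGE2 by ELISA; bidirectional fit vs DMSO; SRB (0.1%, TCA-fixed, 560 nm) in parallel plates for overt cytotox.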

Read-out in test [12]: Macrophage colony-stimulating factor (MCSF), CSF1 (gene 1435)
The test can be described thus: BSK_LPS_MCSF: BioMAP Diversity Plus: LPS Assay for Macrophage colony-stimulating factor (MCSF) Biomarker Activity (AID 2283083). The settings on record: primary human HUVEC with PBMC; actives raise or lower the signal. The essentials:
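ELISA readout of M-CSF after 24 h compound exposure in a human endothelial/PBMC co-culture. Activity, in either direction, is fitted relative to DMSO vehicle.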

Read-out in test [13]: Tissue Factor, F3 (gene 2152)
The test can be described thus: BSK_LPS_TissueFactor: BioMAP Diversity Plus: LPS Assay for Tissue Factor Biomarker Activity (AID 2283084). As to conditions: primary human HUVEC with PBMC; actives raise or lower the signal. The essentials: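 ELISA signal for cell-surface Tissue Factor (CD142) was read 24 h after compound dosing of an LPS-stimulated human endothelial–PBMC primary co-culture. Gain or loss of signal was scored relative to DMSO.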

Read-out in test [14]: Tumor necrosis factor (Homo sapiens) (UniProt P01375)
The test can be described thus: BSK_LPS_TNFa: BioMAP Diversity Plus: LPS Assay for Tumour Necrosis Factor alpha (TNFa) Biomarker Activity (AID 2283085).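 For AC50: TNFa protein level quantified by ELISA in the co-culture.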 As to conditions: primary human HUVEC with PBMC; actives raise or lower the signal. The essentials: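 Read-out is ELISA of TNFa in primary human endothelial cell–PBMC co-cultures at 24 h after compound. Activity in either direction was fitted against DMSO.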

Read-out in test [15]: Vascular cell adhesion molecule 1 (VCAM1), VCAM1 (gene 7412)
The test can be described thus: BSK_LPS_VCAM1: BioMAP Diversity Plus: LPS Assay for Vascular cell adhesion molecule 1 (VCAM1) Biomarker Activity (AID 2283086). As to conditions: primary human HUVEC with PBMC; actives raise or lower the signal. The essentials: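 HUVEC + PBMC co-culture, LPS system; compound 24 h; VCAM-1 by ELISA; bidirectional fit vs DMSO control; parallel SRB (0.1%, TCA-fixed, 560 nm) for cytotoxicity.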

Read-out in test [16]: CD38, CD38 (gene 952)
The test can be described thus: BSK_SAg_CD38: BioMAP Diversity Plus: SAg Assay for CD38 Biomarker Activity (AID 2283087). The settings on record: primary human HUVEC with PBMC; actives raise or lower the signal. The essentials: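 Human HUVEC plus PBMC co-culture stimulated with superantigen; CD38 measured by ELISA 24 h after chemical dosing. Fluorescence read-out, bidirectional fit against DMSO; cytotoxicity tracked in parallel by SRB and Alamar Blue.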

Read-out in test [17]: CD40, CD40 (gene 958)
Kind of test: BSK_SAg_CD40: BioMAP Diversity Plus: SAg Assay for CD40 Biomarker Activity (AID 2283088). The settings on record: primary human HUVEC with PBMC; actives raise or lower the signal. Summed up:
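Compounds were dosed onto a human primary endothelial–PBMC co-culture, and after 24 h CD40 was quantified by ELISA using a fluorescence signal. Activity in either direction was fitted relative to DMSO.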

Read-out in test [18]: CD69, CD69 (gene 969)
Kind of test: BSK_SAg_CD69: BioMAP Diversity Plus: SAg Assay for CD69 Biomarker Activity (AID 2283089).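 For AC50: cell surface CD69 protein quantified by ELISA with fluorescence detection.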 As to conditions: primary human HUVEC with PBMC; actives raise or lower the signal. The essentials: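 Endothelial/PBMC co-culture; chemical added; 24 h incubation; CD69 ELISA with fluorescence detection; bidirectional fit vs DMSO.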

Read-out in test [19]: urokinase plasminogen activator (uPA), PLAU (gene 5328)
The test can be described thus: BSK_KF3CT_uPA: BioMAP Diversity Plus: KF3CT Assay for urokinase plasminogen activator (uPA) Biomarker Activity (AID 2283075). As to conditions: primary human keratinocytes with fibroblasts; actives raise or lower the signal. The essentials:
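ELISA readout of uPA, analyzed for signal gain or loss relative to DMSO, from a human primary keratinocyte–foreskin fibroblast co-culture measured 24 h after chemical treatment.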

Molecules are shown by their SMILES. Values joined by “and” are separate entries in the source; they are usually repeats but may differ in a detail not shown here. Equal values may be shown once. Where a structure was tested more than once in an assay, its records may differ in their call. Active and inactive are the calls of the source. Rule for the calls: active = hit-call score of the fitted dose curve at least 0.9, where 1 is the maximum; inactive = score below 0.9.

For orientation: AC50 means the concentration giving half of the maximal activity seen.

E-selectin (Homo sapiens), sequence (P16581 whole entry, looked up): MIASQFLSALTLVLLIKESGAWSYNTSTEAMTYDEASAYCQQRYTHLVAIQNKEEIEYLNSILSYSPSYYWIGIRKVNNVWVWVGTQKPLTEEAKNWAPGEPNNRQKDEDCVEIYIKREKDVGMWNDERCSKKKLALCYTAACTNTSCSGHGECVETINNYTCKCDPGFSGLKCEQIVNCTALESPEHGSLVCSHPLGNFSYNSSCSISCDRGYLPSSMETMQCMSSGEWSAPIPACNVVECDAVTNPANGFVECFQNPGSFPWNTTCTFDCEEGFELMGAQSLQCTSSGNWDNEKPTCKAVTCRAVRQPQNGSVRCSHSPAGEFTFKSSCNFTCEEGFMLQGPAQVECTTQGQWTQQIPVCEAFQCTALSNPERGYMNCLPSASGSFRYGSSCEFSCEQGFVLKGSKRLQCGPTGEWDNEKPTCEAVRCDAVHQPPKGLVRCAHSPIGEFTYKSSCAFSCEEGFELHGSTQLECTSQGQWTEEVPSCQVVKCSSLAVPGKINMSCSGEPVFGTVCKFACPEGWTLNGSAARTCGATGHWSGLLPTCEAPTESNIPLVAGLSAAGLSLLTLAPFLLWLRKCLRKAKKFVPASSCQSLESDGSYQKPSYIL
Tumor necrosis factor (Homo sapiens), sequence (P01375 whole entry, looked up): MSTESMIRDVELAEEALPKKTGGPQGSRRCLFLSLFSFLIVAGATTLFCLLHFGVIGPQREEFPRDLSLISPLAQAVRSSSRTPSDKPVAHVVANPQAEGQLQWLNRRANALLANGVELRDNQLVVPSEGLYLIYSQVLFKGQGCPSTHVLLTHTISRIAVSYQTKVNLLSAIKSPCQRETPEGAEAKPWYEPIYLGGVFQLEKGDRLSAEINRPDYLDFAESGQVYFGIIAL

Regarding `OCC(F)(F)C(F)(F)C(F)(F)C(F)(F)C(F)(F)C(F)(F)C(F)(F)C(F)(F)CO`, the AC50 in test [1] was 50.4 µM (active); in [2], 55.2 µM (active) and 48.6 µM (active); in test [3], 50.8 µM (active) and 42.3 µM (active); in test [4] it was 50.3 µM (active) and 49.4 µM (active); in [6], 0.559 µM (active); in [14], 0.399 µM (active). For the same molecule, in test [18], the AC50 was 5.61 µM (active). The result in test [1], in test [5], in test [6], in test [7], in test [8] and in test [9] was inactive. In addition, the result in test [10], in [11], in [12], in [13], in test [14] and in [15] was inactive. Besides, the outcome in test [16], in [17] and in test [18] was inactive.
Take `CNS(=O)(=O)C(F)(F)C(F)(F)C(F)(F)C(F)(F)C(F)(F)C(F)(F)C(F)(F)C(F)(F)F`: the outcome in test [1], in test [2], in [3], in [4], in test [5] and in test [6] was inactive. The outcome in test [7], in test [8], in test [9], in test [10], in test [11] and in [12] was inactive. Further, the result in test [13], in test [14], in [15], in [16], in test [17] and in [18] was inactive. The figures for the AC50 in test [4], in test [8] and in [9] were 20.4 µM (active), 22.5 µM (active) and 5.38 µM (active), respectively.
On to `O=C(O)C(F)(F)OC(F)(F)C(F)(F)OC(F)(F)C(F)(F)OC(F)(F)F`, for which the result in test [1], in test [2], in test [3], in [4], in [19] and in test [5] was inactive. Also, the result in [6], in test [7], in test [8], in test [9], in test [10] and in [11] was inactive. The result in test [12], in test [13], in test [14], in test [15], in [16] and in [17] was inactive. Moreover, the result in [18] was inactive. In addition, in test [7], the AC50 is 9.98 µM (active) and 20 µM (active).
As to `CCN(CCO)S(=O)(=O)C(F)(F)C(F)(F)C(F)(F)C(F)(F)C(F)(F)C(F)(F)C(F)(F)C(F)(F)F`, the AC50 in test [1] is 20.8 µM (active) and 30 µM (active); in test [3], 14.4 µM (active); in test [4], 21.7 µM (active) and 20.9 µM (active); in test [6], 5.95 µM (active); in test [8] it was 39.4 µM (active) and 38.2 µM (active); in [9] it was 23.7 µM (active) and 5.83 µM (active). The AC50 was 21.8 µM (active) in test [10]; 7.7 µM (active) in test [12]; 10.8 µM (active) and 15 µM (active) in test [13]; 30 µM (active) and 35.9 µM (active) in test [15]; 35.9 µM (active) and 29.9 µM (active) in test [16]; 22.8 µM (active) and 46 µM (active) in [17]. Further, the AC50 in test [18] is 9.85 µM (active). In addition, the outcome in [2], in [3], in test [5], in test [6], in test [7] and in test [10] was inactive. The result in test [11], in test [12], in test [14] and in test [18] was inactive.
`O=C(O)CCC(F)(F)C(F)(F)C(F)(F)C(F)(F)C(F)(F)C(F)(F)C(F)(F)F`: the result in test [1], in test [2], in test [3], in [4], in test [5] and in test [6] was inactive. Besides, the result in [7], in [8], in test [9], in [10], in [11] and in [12] was inactive. In addition, the outcome in test [13], in test [14], in test [15], in [16], in test [17] and in test [18] was inactive.
